Among the data in PubChem BioAssay (EPA / NIEHS) are outcome and AC50 values, retold here.

For orientation: AC50 means the concentration giving half of the maximal activity seen.

The source made the active and inactive calls. Rule for the calls: active = hit-call score of the fitted dose curve at least 0.9, where 1 is the maximum; inactive = score below 0.9.

Common to all, as to details: mRNA level, 48 h; actives raise or lower the signal
Read-out in assay [1]: Cyclin Dependent Kinase Inhibitor 1A (CDKN1A), CDKN1A (gene 1026)
Nature of the assay: LTEA_HepaRG_CDKN1A: Life Technologies and Expression Analysis (LTEA) Assay for Cyclin Dependent Kinase Inhibitor 1A (CDKN1A) using HepaRG (AID 2283450). An outline of the steps:
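Read-out is CDKN1A mRNA by TaqMan qRT-PCR, normalized to three housekeeping genes and fitted in both directions against the DMSO baseline. Human HepaRG cells were treated 48 h with test chemicals up to 100 uM in half-log steps, 0.5% DMSO.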

Read-out in assay [2]: Cyclin D1 (CCND1), CCND1 (gene 595)
Nature of the assay: LTEA_HepaRG_CCND1: Life Technologies and Expression Analysis (LTEA) Assay for Cyclin D1 (CCND1) using HepaRG (AID 2283451).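 For AC50: differentiated human HepaRG liver cells in serum-free induction medium; TaqMan qRT-PCR transcript level normalised to ACTB GAPDH and POLR2A housekeeping genes.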 Put shortly:
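HepaRG plated 48 h, medium switched to serum-free induction medium, chemicals added in duplicate (top 100 uM, half-log steps, 0.5% DMSO) for 48 h, cells lysed, RNA measured by TaqMan qRT-PCR.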

Read-out in assay [3]: catalase (CAT), CAT (gene 847)
Kind of assay: LTEA_HepaRG_CAT: Life Technologies and Expression Analysis (LTEA) Assay for catalase (CAT) using HepaRG (AID 2283452).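 For AC50: TaqMan qRT-PCR signal normalized to ACTB GAPDH and POLR2A housekeeping genes.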 Put shortly:
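Differentiated HepaRG cells in serum-free induction medium were dosed 48 h in duplicate, eight half-log concentrations from 100 uM in 0.5% DMSO. Transcript measured by TaqMan qRT-PCR, normalised to ACTB/GAPDH/POLR2A, fitted bidirectionally against DMSO.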

Read-out in assay [4]: flavin-containing dimethylaniline monooxygenases 3 (FMO3), FMO3 (gene 2328)
Nature of the assay: LTEA_HepaRG_FMO3: Life Technologies and Expression Analysis (LTEA) Assay for flavin-containing dimethylaniline monooxygenases 3 (FMO3) using HepaRG (AID 2283453).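 Note: differentiated human HepaRG liver cells in serum-free induction medium; FMO3 transcript by TaqMan qRT-PCR normalized to ACTB GAPDH and POLR2A.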 An outline of the steps: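 FMO3 transcript quantified by TaqMan qRT-PCR against three housekeeping genes after 48 h chemical exposure of HepaRG cells. Eight-point half-log series, top 100 uM, 0.5% DMSO vehicle; phenobarbital 1mM induction control; up- or down-regulation fitted.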

Read-out in assay [5]: Cytochrome P450 (CYP1A1), CYP1A1 (gene 1543)
Kind of assay: LTEA_HepaRG_CYP1A1: Life Technologies and Expression Analysis (LTEA) Assay for Cytochrome P450 (CYP1A1) using HepaRG (AID 2283454). An outline of the steps: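 HepaRG, 48 h post-plating switched to serum-free induction medium; 8-pt conc-response (top 100 uM, half-log, 0.5% DMSO), duplicates, 48 h. Lysis in RLT, TaqMan qRT-PCR for CYP1A1; gain or loss vs DMSO.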

Read-out in assay [6]: Forkhead box O1 (FOXO1), FOXO1 (gene 2308)
Kind of assay: LTEA_HepaRG_FOXO1: Life Technologies and Expression Analysis (LTEA) Assay for Forkhead box O1 (FOXO1) using HepaRG (AID 2283456). Put shortly: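 Using one lot of HepaRG hepatic cells kept in 0.5% DMSO, the team applied test chemicals in duplicate, half-log dilutions from 100 uM, for 48 h. Expression, normalised to ACTB/GAPDH/POLR2A, was compared with vehicle in either direction.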

Read-out in assay [7]: Forkhead box O3 (FOXO3), FOXO3 (gene 2309)
Kind of assay: LTEA_HepaRG_FOXO3: Life Technologies and Expression Analysis (LTEA) Assay for Forkhead box O3 (FOXO3) using HepaRG (AID 2283459). Put shortly:
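Gene-expression endpoint: FOXO3 transcript level by qRT-PCR in HepaRG cultures treated 48 h with chemicals up to 100 uM (half-log, 0.5% DMSO vehicle).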

Read-out in assay [8]: growth arrest and DNA damage 45 (GADD45B), GADD45B (gene 4616)
Kind of assay: LTEA_HepaRG_GADD45B: Life Technologies and Expression Analysis (LTEA) Assay for growth arrest and DNA damage 45 (GADD45B) using HepaRG (AID 2283461). Put shortly:
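HepaRG, ~100,000 cells/well, 48 h plating; serum-free induction medium; cpd 100 uM top, half-log x8, 0.5% DMSO, duplicate, 48 h; lysis in RLT, RNA isolation, qRT-PCR; norm ACTB/GAPDH/POLR2A; bidirectional fit vs DMSO.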

Read-out in assay [9]: ABC Transporter (ABCC3), ABCC3 (gene 8714)
Kind of assay: LTEA_HepaRG_ABCC3: Life Technologies and Expression Analysis (LTEA) Assay for ABC Transporter (ABCC3) using HepaRG (AID 2283462). Put shortly:
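Human HepaRG, 48 h dosing, 8-pt half-log series from 100 uM, 0.5% DMSO vehicle, duplicates. ABCC3 mRNA by TaqMan qRT-PCR, housekeeping-normalized; bidirectional curve fit vs DMSO.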

Read-out in assay [10]: ABC Transporter (ABCB11), ABCB11 (gene 8647)
Nature of the assay: LTEA_HepaRG_ABCB11: Life Technologies and Expression Analysis (LTEA) Assay for ABC Transporter (ABCB11) using HepaRG (AID 2283463). Put shortly:
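Using HepaRG cultures held in 0.5% DMSO, chemicals were tested at half-log dilutions from 100 uM for 48 h. Induction or suppression of ABCB11 mRNA, normalized to ACTB, GAPDH and POLR2A, was fitted bidirectionally against vehicle.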

Read-out in assay [11]: ABC Transporter (ABCC2), ABCC2 (gene 1244)
Kind of assay: LTEA_HepaRG_ABCC2: Life Technologies and Expression Analysis (LTEA) Assay for ABC Transporter (ABCC2) using HepaRG (AID 2283464). An outline of the steps:
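HepaRG, 48 h post-plating; serum-free induction medium; cpd 8-pt, 100 uM top, half-log, 0.5% DMSO, duplicate, 48 h. Readout: ABCC2 mRNA by qRT-PCR, norm. ACTB/GAPDH/POLR2A. Bidirectional fit vs DMSO baseline.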

Read-out in assay [12]: Broad substrate specificity ATP-binding cassette transporter ABCG2 (Homo sapiens) (UniProt Q9UNQ0)
Kind of assay: LTEA_HepaRG_ABCG2: Life Technologies and Expression Analysis (LTEA) Assay for ABC Transporter (ABCG2) using HepaRG (AID 2283465). An outline of the steps: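 Gene expression of ABCG2 in HepaRG liver cells is quantified by qRT-PCR following 48 h exposure across an eight-point series topping at 100 uM. Values come from bidirectional fitting relative to DMSO vehicle.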

Read-out in assay [13]: ATP-citrate lyase (ACLY), ACLY (gene 47)
Kind of assay: LTEA_HepaRG_ACLY: Life Technologies and Expression Analysis (LTEA) Assay for ATP-citrate lyase (ACLY) using HepaRG (AID 2283466). Put shortly:
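ACLY expression changes in human HepaRG liver cells are quantified by qRT-PCR after 48 h exposure to test chemicals (maximum 100 uM, half-log steps). Values are fitted in both directions relative to 0.5% DMSO vehicle.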

Read-out in assay [14]: Peroxisomal acyl-coenzyme A oxidase 1 (ACOX1) gene, ACOX1 (gene 51)
Nature of the assay: LTEA_HepaRG_ACOX1: Life Technologies and Expression Analysis (LTEA) Assay for Peroxisomal acyl-coenzyme A oxidase 1 (ACOX1) gene using HepaRG (AID 2283467). Put shortly:
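Human HepaRG hepatic cultures, 48 h treatment with test chemicals up to 100 uM. ACOX1 expression read by qRT-PCR relative to 0.5% DMSO vehicle.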

Read-out in assay [15]: Alkaline Phosphatase, Placental (ALPP) gene, ALPP (gene 250)
Kind of assay: LTEA_HepaRG_ALPP: Life Technologies and Expression Analysis (LTEA) Assay for Alkaline Phosphatase, Placental (ALPP) gene using HepaRG (AID 2283468). An outline of the steps:
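HepaRG, 48 h plating then 48 h dosing, serum-free induction medium, 0.5% DMSO. 8 conc, half-log, max 100 uM, duplicates. Endpoint: ALPP transcript by qRT-PCR, housekeeping-normalized; gain or loss fitted vs DMSO.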

Read-out in assay [16]: ABC Transporter (ABCB1), ABCB1 (gene 5243)
Kind of assay: LTEA_HepaRG_ABCB1: Life Technologies and Expression Analysis (LTEA) Assay for ABC Transporter (ABCB1) using HepaRG (AID 2283460). An outline of the steps:
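Human liver HepaRG line treated 48 h with up to 100 uM compound (eight half-log points, 0.5% DMSO); ABCB1 mRNA change fitted bidirectionally against DMSO controls.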

Read-out in assay [17]: Cyclin D2 (CCND2), CCND2 (gene 894)
Kind of assay: LTEA_HepaRG_CCND2: Life Technologies and Expression Analysis (LTEA) Assay for Cyclin D2 (CCND2) using HepaRG (AID 2283449).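 Note: CCND2 transcript measured by TaqMan qRT-PCR and normalised to three housekeeping genes.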 An outline of the steps:
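In this HepaRG study, an eight-point concentration series (max 100 uM, 0.5% DMSO) is applied for 48 h. CCND2 mRNA change is derived by qRT-PCR normalised to ACTB, GAPDH and POLR2A.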

Read-out in assay [18]: CFLAR gene, CFLAR (gene 8837)
Kind of assay: LTEA_HepaRG_CFLAR: Life Technologies and Expression Analysis (LTEA) Assay for CFLAR gene using HepaRG (AID 2283455). An outline of the steps:
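Gain- or loss-of-signal changes in CFLAR transcript were fitted bidirectionally relative to 0.5% DMSO. Cells (HepaRG, duplicate wells) were dosed for 48 h across eight half-log concentrations topping at 100 uM; quantitation by TaqMan qRT-PCR.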

Read-out in assay [19]: growth arrest and DNA damage 45 (GADD45A), GADD45A (gene 1647)
Kind of assay: LTEA_HepaRG_GADD45A: Life Technologies and Expression Analysis (LTEA) Assay for growth arrest and DNA damage 45 (GADD45A) using HepaRG (AID 2283458). Put shortly: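 Transcript induction or loss, quantified by TaqMan qRT-PCR against three housekeeping genes, is the read-out. HepaRG cells received chemicals for 48 h across eight half-log concentrations from 100 uM in 0.5% DMSO; gain and loss fitted relative to DMSO.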

Sequence of Broad substrate specificity ATP-binding cassette transporter ABCG2 (Homo sapiens) (Q9UNQ0 whole entry, looked up): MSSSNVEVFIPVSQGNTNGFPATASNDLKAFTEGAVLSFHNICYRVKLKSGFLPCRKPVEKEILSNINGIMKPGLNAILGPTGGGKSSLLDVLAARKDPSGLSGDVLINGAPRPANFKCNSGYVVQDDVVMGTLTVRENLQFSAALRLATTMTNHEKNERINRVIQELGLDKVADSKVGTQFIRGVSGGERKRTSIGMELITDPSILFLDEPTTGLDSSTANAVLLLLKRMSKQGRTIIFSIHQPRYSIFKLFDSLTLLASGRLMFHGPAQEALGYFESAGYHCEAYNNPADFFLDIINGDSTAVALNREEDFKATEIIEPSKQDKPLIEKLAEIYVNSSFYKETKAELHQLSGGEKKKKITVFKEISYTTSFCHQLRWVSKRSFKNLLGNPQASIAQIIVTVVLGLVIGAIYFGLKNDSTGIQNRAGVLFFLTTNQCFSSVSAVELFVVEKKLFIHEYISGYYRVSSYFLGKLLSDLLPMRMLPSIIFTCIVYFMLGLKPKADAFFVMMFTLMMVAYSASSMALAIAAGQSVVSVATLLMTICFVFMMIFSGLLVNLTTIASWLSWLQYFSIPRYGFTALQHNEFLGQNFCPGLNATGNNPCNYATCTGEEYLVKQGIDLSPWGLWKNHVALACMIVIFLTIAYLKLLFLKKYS

With `O=c1c(O)c(-c2ccc(O)c(O)c2)oc2cc(O)cc(O)c12`, the result in assay [1], in assay [2], in [3], in assay [6], in [7] and in assay [8] was inactive. Also, the compound was called inactive in [9], in assay [11], in assay [12], in assay [13], in assay [14] and in assay [15]. Further, the AC50 in [4] is 80 µM (active); in [5] it was 634 nM (active); in assay [10], 76.7 µM (active).
For `Nc1ccccc1N`, the AC50 in assay [1] is 50 µM (active); in [3], 61.7 µM (active); in assay [4], 63.7 µM (active); in [5], 3280 nM (active); in assay [6], 82.2 µM (active); in assay [7], 63.3 µM (active). Moreover, the AC50 in [16] is 68.9 µM (active); in [8], 50 µM (active); in assay [9], 71.9 µM (active); in assay [11] it was 71 µM (active); in assay [14], 62.3 µM (active). Further, the outcome in assay [2], in assay [12] and in assay [15] was inactive.
Regarding `Oc1ccc2ccccc2c1N=Nc1ccccc1`, the call in [17], in [1], in assay [6], in [9], in [11] and in [13] was inactive. In addition, the result in assay [15] was inactive. The AC50 in assay [2] was 9.92 µM (active); in assay [3], 9.92 µM (active); in [4] it was 10.4 µM (active); in assay [5] it was 140 nM (active); in assay [7], 7.86 µM (active); in [8], 31 µM (active). The AC50 in assay [10] was 6.98 µM (active); in [12], 30.3 µM (active); in assay [14] it was 11.1 µM (active).
Take `O=c1[nH]cc(F)c(=O)[nH]1`: the AC50 in assay [1] was 35.5 µM (active); in assay [3] it was 30.7 µM (active); in assay [4] it was 36.3 µM (active); in assay [10], 64 µM (active). For the same compound, the compound was classed as inactive in assay [2], in assay [5], in assay [18], in assay [6], in assay [19] and in [7]. Besides, the compound was called inactive in assay [16], in [8], in assay [9], in [11], in [12] and in assay [13]. The compound was classed as inactive in [14] and in [15].
